# Only some compounds are listed: those with a hit (about 2.7% of all), similar ones and a draw of the others.
# aDG glyco act: activators of alpha-DG glycosylation, primary screen, uHTS, Pro5-aDG cells, AlphaScreen | 0.22% of 360,000 active | alpha-DG glycosylation AlphaScreen (IIH6); 0% Pro5, 100% B10-LARGE cell signal | activation, % at 10 µM;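 active = activation of at least 8% versus controls, or a plate z-score of at least 8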;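 also: Pro5 are CHO cells carrying HIG-tagged alpha-DG that lacks glycosylation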
# TAG inh: inhibitors of triacylglycerol accumulation, primary screen, cell-based, uHTS, fluorescence, H9c2; H9c2 cells, Nile Red lipid (TAG) fluorescence; cells loaded with 200 µM oleic acid; inhibition, % at 12.5 µM; AID 651582, 2012; 0.66% of 230,000 active;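 active = pattern-corrected inhibition of lipid staining of at least 50% with the nuclear-stain viability signal not falling by more than 50%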;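 also: 0% = DMSO wells and 100% = triacsin C control wells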
# NadD inh: inhibitors of S. aureus NadD, primary screen, biochemical, colorimetric, uHTS | inhibition, % at 20 µM | AID 602399, 2012 | 0.78% of 360,000 active | Nicotinate-nucleotide adenylyltransferase NadD (Staphylococcus aureus N315) | purified NadD enzyme, colorimetric absorbance read-out; in the data active = inhibition above about 26%
# MPTP inh: mitochondrial permeability transition pore inhibitors, primary screen, biochemical, isolated mouse mitochondria, absorbance; Ca2+ swelling absorbance, 30 min; inhibition, % at 10 µM; 1.4% of 360,000 active; AID 602449, 2012;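 active = inhibition of 50% or more, scaled per plate between neutral and stimulator controls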;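 also: 0% = DMSO wells given calcium and 100% = 1 mM EGTA wells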
# NadD inh conf: inhibitors of S. aureus NadD, confirmation, biochemical, colorimetric, single concentration; shares compounds with NadD inh; purified S. aureus NadD, colorimetric enzyme assay; inhibition, % at 20 µM; 13% of 2,000 active; AID 624309, 2012; in the data active = inhibition mostly above about 42%, no sharp cut-off; inactive = mostly below about 42%
# The depositor's hits bear a star; . = no result shown.
SMILES,aDG glyco act,TAG inh,NadD inh,MPTP inh,NadD inh conf
O=C(Cn1c(Cn2c(-c3cnccn3)nc3ccccc32)nc2ccccc21)c1ccc(OC(F)(F)F)cc1,0,.,15,1,.
CC1CC(C)CN(C(=O)CCNC(=O)c2ccccc2Cl)C1 (configuration not stated),0,-1,0,-1,.
Cc1cc(Br)ccc1SCC(=O)OCC(=O)Nc1ccc2[nH]c(=O)[nH]c2c1,0,7,2,-1,.
COc1ccccc1-c1cc2nc(-c3ccccc3)cc(N3CCN(C(=O)c4ccco4)CC3)n2n1,1,-8,41*,0,31
CC(C)CC1COC(=O)N1 (configuration not stated),0,15,3,-2,.
CCCN1C(=O)c2ccccc2NC1c1ccc(Cl)c(Cl)c1 (configuration not stated),2,.,-9,2,.
N#Cc1sc2nc(C3CC3)cc(-c3ccccc3)c2c1N,1,.,4,0,.
O=C(Cc1csc(Nc2nc(=S)[nH]c3ccccc23)n1)NCc1cccc(Cl)c1,0,.,32*,1,2
O=C(CCNC(=O)c1ccc(Br)cc1)NNC(=O)c1ccccc1,0,7,0,-2,.
CC1(C(=O)NS(=O)(=O)c2ccc(F)cc2F)CCN1C(=O)c1ccccc1 (configuration not stated),0,17,4,0,.
Cc1[nH]c2ccc(C(=O)NCCCN3CCCCCC3)cc2c1C,0,.,29*,-1,7
Cc1cccc(N2CCN(c3ccc4cc(S(=O)(=O)N5CCCCC5)ccc4n3)CC2)c1C,1,.,29*,2,21
C/C=C\C=C\C(=O)Nc1cccc(C2=NOC3(C2)C[C@@H](C(N)=O)N(C(=O)C(c2ccccc2)c2ccccc2)C3)c1 (some centres not stated),0,-5,39*,-1,55*
COC(=O)C1=NNC(C(=O)OC)C1c1ccccc1 (configuration not stated),0,-4,2,1,.
N#Cc1sc2nc(-c3ccccc3)cc(-c3ccco3)c2c1N,0,9,32*,6,8
Nc1ccc2cccc(O)c2c1,0,24,41*,3,29
S=C(NCCC(c1ccccc1)c1ccccc1)Nc1ccccc1Cl,0,5,-5,4,.
Cc1[nH]n2c(=O)cc(-c3ccc([N+](=O)[O-])cc3)nc2c1-c1ccccc1,0,0,34*,4,51*
COc1ccc2[nH]c3c(c2c1)CCN1C(=O)C(CC(=O)NCCC2=CCCCC2)C[C@H](C(=O)N2CCOCC2)[C@@]31CCC1CCCC1 (some centres not stated),0,1,-4,-1,.
COc1ccccc1-c1cc(NC(C)=O)c2ncc(-c3cccc(C(C)=O)c3)n2c1,0,-4,-7,-1,.
Cc1ccc(CN2C(=O)C(Cc3ccccc3)Nc3ncnc(N4CCN(c5ccccc5)CC4)c32)cc1 (configuration not stated),0,-10,28*,0,10
O=C1NC(Cc2ccc(O)cc2)c2nc3cc(Cl)ccc3c(=O)n2-c2cc(Cl)ccc21 (configuration not stated),0,21,11,-1,.
Cc1cccc(NS(=O)(=O)c2ccc3[nH]c(=O)cc(C(=O)OC(C)C(=O)Nc4ccc([N+](=O)[O-])cc4)c3c2)c1 (configuration not stated),0,5,43*,3,41
O=C(CSc1nncc2ccccc12)Nc1ccc(C(=O)O)cc1,0,.,3,0,.
COc1ccc2c(Cl)c(C(=O)OCC(=O)c3ccc4c(c3)NC(=O)CO4)sc2c1Cl,0,1,40*,4,0
SMILES,aDG glyco act,TAG inh,NadD inh,MPTP inh,NadD inh conf
O=C(c1ccccc1)c1ccc(OCCCN2CCCC2)cc1,0,.,0,1,.
CCCCCCN1C[C@H](n2cc(C3CC3)nn2)[C@@H](O)C[C@@H]1c1ccccc1,0,-17,-1,-1,.
O=C(c1ccc2c(=O)n(Cc3ccco3)c(=S)[nH]c2c1)N1CCN(Cc2ccccc2)CC1,1,-8,56*,5,36*
CC(=O)CS(=O)(=O)c1ccc(Oc2ccc(S(=O)(=O)CC(C)=O)cc2)cc1,0,-1,5,0,.
COc1ccc(-c2cc(C(=O)Nc3sc4c(c3C#N)CCCC4)c3ccccc3n2)cc1,0,.,36*,-9,14
CCOC(=O)c1cc2c(=O)n3ccccc3nc2n(Cc2ccco2)c1=NC(=O)c1ccc(OC)cc1,0,-4,32*,6,7
O=C(COC(=O)c1cc(Br)ccc1O)NNC(=O)c1cccs1,0,16,3,0,.
N#CCC(=O)Nc1ccc(C(=O)OCC(=O)Nc2ccc3ccccc3c2)cc1,0,7,46*,1,40
O=C(OCc1cn([C@H]2CN(CC3CCCCC3)[C@@H](c3ccc(Cl)cc3)C[C@@H]2O)nn1)c1ccccc1,1,-1,-3,-3,.
COC(=O)[C@@]12C[C@@H](CC(=O)NCC34CC5CC(CC(C5)C3)C4)C(=O)N(Cc3ccccc3)C1=CCC(C)(C)C2,0,.,.,0,.
O=C(Nc1ccc(C2=NCCN2)cc1)c1ccc(C(=O)Nc2ccc(C3=NCCN3)cc2)c(Cl)c1,0,.,30*,-1,13
COc1cccc(-c2cnc(C(O)c3ccc(F)c(C)c3)[nH]2)c1 (configuration not stated),0,3,-2,0,.
Cc1cccc(S(=O)(=O)c2c(N)n(/N=C/c3ccco3)c3nc4ccccc4nc23)c1,0,.,41*,0,11
CC(Cc1ccccc1)NC(=O)CCCN1C(=O)c2ccccc2C1=O (configuration not stated),0,.,0,0,.
CCC(=O)N1CCC1(C)C(=O)Nc1cccc(OC)c1OC (configuration not stated),0,-6,0,1,.
S=c1nc[nH]c2c1sc1nc(N3CCOCC3)c3c(c12)CCCC3,0,20,33*,5,-2
COc1cccc(N2CCN(c3ccc(S(=O)(=O)N4CCN(C)CC4)cc3[N+](=O)[O-])CC2)c1,1,2,-4,-2,.
CCCCOC(=O)c1c(C)oc2ccc(NS(=O)(=O)c3ccc4c5c(cccc35)C(=O)N4)cc12,0,.,32*,0,34
CCOC(=O)C1=CCN(S(=O)(=O)c2ccccc2F)C1c1ccc(F)cc1 (configuration not stated),0,.,-8,-2,.
O=C(Nc1cc([N+](=O)[O-])ccc1O)c1cccc(C(=O)Nc2cc([N+](=O)[O-])ccc2O)c1,0,-2,48*,0,-3

# Assay outcomes deposited in PubChem by Sanford-Burnham Center for Chemical Genomics.
